# Test results: publication PMC7862700, “An all-to-all approach to the identification of sequence-specific readers for epigenetic DNA modifications on cytosine”
# How the values were obtained:
# Experiment in all cases: DAPPL (digital affinity profiling via proximity ligation, sequencing); 10 mM Tris-HCl pH 7.5, 50 mM NaCl, 1 mM DTT, 4% glycerol, room temperature, 30 min; GST-TFs on glutathione beads, 16-mer random dsDNA library, 0.1% formaldehyde crosslink after washing; high values mean tight binding
# Conditions in all cases: protein: recombinant; tags: N-terminal GST; dsDNA, one strand shown
# FLI1 = molecular target: T1, FLI1 (Homo sapiens, UniProt Q01543 1-452)
# T1 sequence: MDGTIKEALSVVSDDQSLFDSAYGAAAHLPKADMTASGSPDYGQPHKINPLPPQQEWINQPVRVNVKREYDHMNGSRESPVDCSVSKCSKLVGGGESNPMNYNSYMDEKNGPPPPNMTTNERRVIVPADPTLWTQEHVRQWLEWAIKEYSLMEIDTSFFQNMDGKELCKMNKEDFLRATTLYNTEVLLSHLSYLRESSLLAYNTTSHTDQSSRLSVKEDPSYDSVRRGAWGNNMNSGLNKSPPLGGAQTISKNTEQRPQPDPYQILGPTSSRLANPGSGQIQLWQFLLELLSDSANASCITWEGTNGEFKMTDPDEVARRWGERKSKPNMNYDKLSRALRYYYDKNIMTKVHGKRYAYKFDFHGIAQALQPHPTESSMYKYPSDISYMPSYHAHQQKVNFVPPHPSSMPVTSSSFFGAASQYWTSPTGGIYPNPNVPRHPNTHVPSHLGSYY
# Method in brief: (§1)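 Pools were built from human transcription factors expressed in yeast as GST fusions, captured on glutathione beads and DNA-barcoded, along with a tag-only sample. Incubation with 200 nmole of a 16-mer random double-stranded DNA library lasted 30 min at room temperature in Tris/NaCl/DTT/glycerol buffer, and was followed by washing, 0.1% formaldehyde crosslinking, proximity ligation, PCR amplification and Illumina NextSeq500 sequencing. Binding signal is the quotient of each hexamer's read frequency for a factor and its frequency for the tag-only sample.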
# GABPA = molecular target: T2, GABPA (Homo sapiens, UniProt Q06546 1-454)
# T2 sequence: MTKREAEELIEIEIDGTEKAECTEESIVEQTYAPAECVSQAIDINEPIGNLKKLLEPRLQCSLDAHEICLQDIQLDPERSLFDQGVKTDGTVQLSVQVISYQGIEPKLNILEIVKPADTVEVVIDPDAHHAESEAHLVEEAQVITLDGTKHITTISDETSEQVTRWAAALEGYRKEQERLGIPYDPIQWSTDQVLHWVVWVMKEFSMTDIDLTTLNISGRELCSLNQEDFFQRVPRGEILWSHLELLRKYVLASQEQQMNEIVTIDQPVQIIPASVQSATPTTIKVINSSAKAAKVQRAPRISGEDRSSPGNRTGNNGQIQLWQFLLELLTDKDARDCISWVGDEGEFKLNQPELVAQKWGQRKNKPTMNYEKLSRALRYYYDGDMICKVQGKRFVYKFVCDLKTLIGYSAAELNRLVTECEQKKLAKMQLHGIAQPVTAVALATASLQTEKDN
# Method in brief: as §1
# ELF1 = ELF1 (Homo sapiens, UniProt P32519 1-619)
# ELF1, sequence (P32519 whole entry): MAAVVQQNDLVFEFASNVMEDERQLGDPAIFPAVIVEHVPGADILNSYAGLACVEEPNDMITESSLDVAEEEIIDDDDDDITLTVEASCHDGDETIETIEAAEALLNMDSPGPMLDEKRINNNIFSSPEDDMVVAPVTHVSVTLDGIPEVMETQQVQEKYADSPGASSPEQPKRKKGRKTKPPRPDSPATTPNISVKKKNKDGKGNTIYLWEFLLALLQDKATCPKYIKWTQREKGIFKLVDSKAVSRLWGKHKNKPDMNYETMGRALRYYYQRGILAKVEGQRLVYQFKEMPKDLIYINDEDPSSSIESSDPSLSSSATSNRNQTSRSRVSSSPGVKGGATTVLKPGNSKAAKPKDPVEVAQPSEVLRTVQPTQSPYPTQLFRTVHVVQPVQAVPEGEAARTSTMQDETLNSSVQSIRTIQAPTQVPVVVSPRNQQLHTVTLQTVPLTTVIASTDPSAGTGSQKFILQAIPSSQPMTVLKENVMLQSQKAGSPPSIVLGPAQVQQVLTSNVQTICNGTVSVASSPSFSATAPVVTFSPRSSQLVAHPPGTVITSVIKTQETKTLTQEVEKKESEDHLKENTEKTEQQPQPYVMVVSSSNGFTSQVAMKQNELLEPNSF
# Method in brief: as §1
# EHF = molecular target: T3, EHF (Homo sapiens, UniProt Q9NZC4 1-300)
# T3 sequence: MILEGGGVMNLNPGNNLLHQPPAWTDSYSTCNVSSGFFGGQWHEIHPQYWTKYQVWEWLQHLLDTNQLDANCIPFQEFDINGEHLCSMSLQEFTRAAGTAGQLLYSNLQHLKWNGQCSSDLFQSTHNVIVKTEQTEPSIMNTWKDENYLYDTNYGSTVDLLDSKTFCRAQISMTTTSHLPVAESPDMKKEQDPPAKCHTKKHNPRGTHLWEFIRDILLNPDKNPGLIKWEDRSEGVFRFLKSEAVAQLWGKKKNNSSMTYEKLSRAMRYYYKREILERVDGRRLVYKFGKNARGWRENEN
# Method in brief: as §1
# SPIB = SPIB (Homo sapiens, UniProt Q01892 1-262)
# SPIB, sequence (Q01892 whole entry): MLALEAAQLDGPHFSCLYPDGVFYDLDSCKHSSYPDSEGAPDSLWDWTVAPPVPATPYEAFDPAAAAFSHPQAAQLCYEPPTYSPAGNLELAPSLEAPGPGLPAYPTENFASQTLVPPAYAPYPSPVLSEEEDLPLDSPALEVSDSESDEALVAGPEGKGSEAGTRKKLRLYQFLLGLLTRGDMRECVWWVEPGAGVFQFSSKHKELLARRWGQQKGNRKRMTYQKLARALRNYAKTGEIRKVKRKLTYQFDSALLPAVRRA
# Method in brief: as §1
# ELK3 = molecular target: T4, ELK3 (Homo sapiens, UniProt P41970 1-407)
# T4 sequence: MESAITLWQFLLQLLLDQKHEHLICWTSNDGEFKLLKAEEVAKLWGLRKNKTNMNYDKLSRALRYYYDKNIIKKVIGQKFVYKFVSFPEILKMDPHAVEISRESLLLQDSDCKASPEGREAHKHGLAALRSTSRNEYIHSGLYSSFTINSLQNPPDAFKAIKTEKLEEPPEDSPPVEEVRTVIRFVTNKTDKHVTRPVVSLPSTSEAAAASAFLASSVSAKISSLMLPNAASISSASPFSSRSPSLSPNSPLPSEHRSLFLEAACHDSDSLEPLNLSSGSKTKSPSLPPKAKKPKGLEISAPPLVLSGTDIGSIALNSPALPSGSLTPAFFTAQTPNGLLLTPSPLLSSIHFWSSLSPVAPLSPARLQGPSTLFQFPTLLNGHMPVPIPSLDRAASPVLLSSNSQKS
# Method in brief: as §1
# ERG = molecular target: T5, ERG (Homo sapiens, UniProt P11308 1-479)
# T5 sequence: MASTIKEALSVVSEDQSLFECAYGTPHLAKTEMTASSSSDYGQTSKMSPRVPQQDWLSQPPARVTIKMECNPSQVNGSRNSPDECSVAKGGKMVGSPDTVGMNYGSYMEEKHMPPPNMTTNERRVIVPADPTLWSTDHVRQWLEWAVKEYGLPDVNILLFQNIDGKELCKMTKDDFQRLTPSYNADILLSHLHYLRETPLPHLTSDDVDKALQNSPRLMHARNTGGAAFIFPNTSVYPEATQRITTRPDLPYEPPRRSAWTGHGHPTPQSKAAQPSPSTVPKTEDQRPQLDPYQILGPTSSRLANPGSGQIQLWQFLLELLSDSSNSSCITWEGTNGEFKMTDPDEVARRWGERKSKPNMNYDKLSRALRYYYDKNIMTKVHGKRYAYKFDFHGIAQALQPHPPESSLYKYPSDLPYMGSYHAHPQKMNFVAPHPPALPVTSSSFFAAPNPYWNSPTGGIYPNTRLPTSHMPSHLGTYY
# Method in brief: as §1
# SPI1 = SPI1 (Homo sapiens, UniProt P17947 1-270)
# Method in brief: as §1
# ELK1 = molecular target: T6, ELK1 (Homo sapiens, UniProt P19419 1-428)
# T6 sequence: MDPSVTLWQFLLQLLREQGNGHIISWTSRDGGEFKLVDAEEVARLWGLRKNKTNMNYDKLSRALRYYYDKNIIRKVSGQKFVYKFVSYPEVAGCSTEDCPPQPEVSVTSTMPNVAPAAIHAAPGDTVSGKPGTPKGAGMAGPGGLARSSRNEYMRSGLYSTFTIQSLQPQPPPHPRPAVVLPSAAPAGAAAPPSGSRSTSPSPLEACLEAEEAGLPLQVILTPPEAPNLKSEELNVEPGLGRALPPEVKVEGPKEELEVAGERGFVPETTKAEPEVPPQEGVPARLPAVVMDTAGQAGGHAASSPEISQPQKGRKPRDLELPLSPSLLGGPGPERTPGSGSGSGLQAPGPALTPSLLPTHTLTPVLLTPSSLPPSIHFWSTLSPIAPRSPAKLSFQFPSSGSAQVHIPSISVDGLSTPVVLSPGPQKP
# Method in brief: as §1
Sequence,binding signal (FLI1),binding signal (GABPA),binding signal (ELF1),binding signal (EHF),binding signal (SPIB),binding signal (ELK3),binding signal (ERG),binding signal (SPI1),binding signal (ELK1)
AAGGCT,"1.03 fold enrichment (6-mer frequency, TF over GST control)","1.12 fold enrichment (6-mer frequency, TF over GST control)","1.1 fold enrichment (6-mer frequency, TF over GST control)","1.02 fold enrichment (6-mer frequency, TF over GST control)","1.01 fold enrichment (6-mer frequency, TF over GST control)","1.1 fold enrichment (6-mer frequency, TF over GST control)",,,
TCATTA,"1.12 fold enrichment (6-mer frequency, TF over GST control)","1.07 fold enrichment (6-mer frequency, TF over GST control)","1.16 fold enrichment (6-mer frequency, TF over GST control)","1.09 fold enrichment (6-mer frequency, TF over GST control)","1.16 fold enrichment (6-mer frequency, TF over GST control)",,"1.06 fold enrichment (6-mer frequency, TF over GST control)","1.12 fold enrichment (6-mer frequency, TF over GST control)",
TAGTAA,"1.13 fold enrichment (6-mer frequency, TF over GST control)","1.03 fold enrichment (6-mer frequency, TF over GST control)","1.08 fold enrichment (6-mer frequency, TF over GST control)","1.03 fold enrichment (6-mer frequency, TF over GST control)","1.07 fold enrichment (6-mer frequency, TF over GST control)","1.13 fold enrichment (6-mer frequency, TF over GST control)",,"1.02 fold enrichment (6-mer frequency, TF over GST control)",
TCATCG,"1.12 fold enrichment (6-mer frequency, TF over GST control)",,"1.01 fold enrichment (6-mer frequency, TF over GST control)","1.05 fold enrichment (6-mer frequency, TF over GST control)","1.13 fold enrichment (6-mer frequency, TF over GST control)","1.02 fold enrichment (6-mer frequency, TF over GST control)",,,
CATTAC,"1.09 fold enrichment (6-mer frequency, TF over GST control)","1.2 fold enrichment (6-mer frequency, TF over GST control)","1.17 fold enrichment (6-mer frequency, TF over GST control)","1.13 fold enrichment (6-mer frequency, TF over GST control)","1.17 fold enrichment (6-mer frequency, TF over GST control)","1.15 fold enrichment (6-mer frequency, TF over GST control)","1.06 fold enrichment (6-mer frequency, TF over GST control)","1.1 fold enrichment (6-mer frequency, TF over GST control)",
TTCCAG,"1.03 fold enrichment (6-mer frequency, TF over GST control)",,"1.02 fold enrichment (6-mer frequency, TF over GST control)",,"1.1 fold enrichment (6-mer frequency, TF over GST control)","1.07 fold enrichment (6-mer frequency, TF over GST control)",,"1.05 fold enrichment (6-mer frequency, TF over GST control)","1.02 fold enrichment (6-mer frequency, TF over GST control)"
GAAAGA,"1.01 fold enrichment (6-mer frequency, TF over GST control)",,"1.08 fold enrichment (6-mer frequency, TF over GST control)","1.01 fold enrichment (6-mer frequency, TF over GST control)","1.02 fold enrichment (6-mer frequency, TF over GST control)",,"1.02 fold enrichment (6-mer frequency, TF over GST control)","1.14 fold enrichment (6-mer frequency, TF over GST control)",
TATTAG,"1.05 fold enrichment (6-mer frequency, TF over GST control)",,,"1.02 fold enrichment (6-mer frequency, TF over GST control)",,"1.18 fold enrichment (6-mer frequency, TF over GST control)","1.07 fold enrichment (6-mer frequency, TF over GST control)","1.09 fold enrichment (6-mer frequency, TF over GST control)","1.03 fold enrichment (6-mer frequency, TF over GST control)"
TGGATT,"1.02 fold enrichment (6-mer frequency, TF over GST control)",,,,"1.05 fold enrichment (6-mer frequency, TF over GST control)",,"1.05 fold enrichment (6-mer frequency, TF over GST control)","1.02 fold enrichment (6-mer frequency, TF over GST control)",
CATAAA,"1 fold enrichment (6-mer frequency, TF over GST control)",,,,"1.01 fold enrichment (6-mer frequency, TF over GST control)",,,,
